Shown are actives, neighbours in structure and some others; about 3.7% of the full set was active somewhere.
BoNT A protease – BoNT/A light chain protease inhibitors, primary screen, biochemical, flow cytometry, MLPCN library; Botulinum neurotoxin type A light chain protease (Clostridium botulinum A str. ATCC 3502); multiplex microsphere protease substrate cleavage; inhibition, % at 10 µM; 360,000 compounds, 0.17% hits; AID 588499, 2011
Autofluor counter – compound fluorescence in toxin protease inhibitor counterscreen. compound autofluorescence counterscreen, microsphere flow cytometry; active compounds read high. fluorescence intensity (no concentration beside the values). 360,000 compounds, 3.1% hits. AID 624483; in the data active = fluorescence intensity above about 16000; inconclusive = no clear call, values can overlap the other calls
BoNT-F LC inh – BoNT/F light chain protease inhibitors, primary screen, biochemical, flow cytometry, MLPCN library; Botulinum neurotoxin type F light chain protease (Clostridium botulinum); Multiplex microsphere protease cleavage assay; inhibition, % at 10 µM; 360,000 compounds, 0.22% hits; AID 588497, 2011; in the data active = inhibition above about 35%, passing the limit was not always enough; inconclusive = no clear call, values can overlap the other calls
Anthrax LF prot – Bacillus anthracis LF protease inhibitors, primary screen, biochemical, multiplex microsphere, MLPCN library. multiplex microsphere protease cleavage assay. inhibition, % at 10 µM. AID 588501, 2011. 360,000 compounds, 0.12% hits. Lethal factor (Bacillus anthracis), P15917
MazEF act – activators of E. coli MazEF toxin-antitoxin RNase, primary screen, biochemical, fluorescence, uHTS; Endoribonuclease toxin MazF (Escherichia coli (strain K12)), P0AE70; AID 504720, 2011; 350,000 compounds, 0.32% hits; FAM/BHQ RNA-DNA oligo cleavage fluorescence, 5 h; activation, % at 20 µM; in the data active = activation above about 50%
Target sequence (P0AE70 whole entry, looked up): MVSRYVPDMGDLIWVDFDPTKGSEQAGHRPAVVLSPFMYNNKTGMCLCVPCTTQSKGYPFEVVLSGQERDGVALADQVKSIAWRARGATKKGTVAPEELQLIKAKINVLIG
Each line names hits and unclear results; the compound was inactive in the other large screens. Cut-off read from the data, not from the text of the source, unless noted: active = inhibition above about 30%; inconclusive = no clear call, values can overlap the other calls; inactive = below that.

COC(C)c1oc2c(C)c3oc(=O)cc(C)c3cc2c1C (centres undefined)	BoNT-F LC inh inconclusive
CCOC(=O)C1CCN(C(=O)CSCc2nc(-c3ccc(OCC)cc3)oc2C)CC1	none
CCOC(=O)C(=CNc1cc(C(F)(F)F)ccc1N1CCOCC1)C(=O)OCC	Autofluor counter inconclusive, BoNT-F LC inh inconclusive
O=C(COc1ccc(S(=O)(=O)N2CCOCC2)cc1)Nc1ccccc1C(F)(F)F	Autofluor counter 22134
C#CCOC(=O)Nc1cccn(Cc2c(Cl)cccc2Cl)c1=O	Autofluor counter 16958
COc1ccc(C2=NOC3(CC(=O)N(c4ccc5ccccc5c4)C3=O)C2)c(OC)c1 (centres undefined)	BoNT A protease inconclusive, Autofluor counter 17080
CCn1c(SCC(=O)Nc2nc(-c3ccccc3)cs2)nnc1-c1ccccc1	none
CSc1ccc(C(O)c2ncc(-c3cccc(F)c3)[nH]2)cc1 (centres undefined)	none (no result: MazEF act)
CCNC(=S)NCCN1CCCCC1	MazEF act 123
O=S1(=O)CCN(C2CCCCCCC2)CC1	none
O=C(NCSC1=NCCS1)c1ccccc1	Autofluor counter 24719
Nc1nc(C(c2ccccc2)c2ccccc2)cs1	none
Cc1ccc(NC2=NC(c3ccc(F)cc3)n3c(nc(C)cc3=O)N2)c(C)c1 (centres undefined)	BoNT-F LC inh inconclusive
N#Cc1nc(Cc2cccc3ccccc23)oc1NCCN1CCCCC1	none
Cc1ccc(C(=S)NCS(=O)(=O)c2ccc(C)cc2)cc1	Autofluor counter 23970
O=C(CSc1nc(O)cc(=O)n1-c1ccccc1)Nc1ccccn1	none
CCC1Oc2ccc(C)cc2N(CC(=O)NCc2cccc(OC)c2)C1=O (centres undefined)	Autofluor counter 17853
COc1cc(/C=N/NC(=O)c2nc3ccccn3c2C)cc(OC)c1O	none
Cc1cc(/C=C2\SC(=S)NC2=O)c(C)n1C1CC1	Autofluor counter 20502
C[C@H](NC(=O)Cc1cccc2ccccc12)C(=O)N1CCOCC1	none
O=C(CNC(=O)c1ccco1)Nc1ccc(S(=O)(=O)N2CCCC2)cc1	Autofluor counter 21490
CN1CCN(C(=O)c2ccc(-c3nn(C)c(=O)c4ccccc34)cc2)CC1	none
CN(C)CCNC(=O)c1sc2nc(-c3ccccc3)cc(C(F)(F)F)c2c1N	none
Cc1cccc2sc(NC(=O)CSCc3ccccc3)nc12	BoNT A protease inconclusive, Autofluor counter 23019
CCN(CC)S(=O)(=O)c1ccc(Cl)c(NC(=O)c2cc(Cl)ccc2Cl)c1	MazEF act 54.0
CC(C)c1nn2c(=O)cc(COc3cccc(NC(=O)c4ccco4)c3)nc2s1	none
COc1cccc(CSc2nnc(C(F)(F)F)n2Cc2ccc(F)cc2)c1	Autofluor counter 22093
COC(=O)c1cc(OC)c(OC)cc1NC(=O)c1c(-c2ccccc2Cl)noc1C	Autofluor counter 21663
Cc1csc(NC(=O)C2CCN(C(=O)c3ccccc3C)CC2)n1	none
COc1ccc(N(C(=O)C(C)C)S(=O)(=O)c2ccc(Cl)cc2)cc1	Autofluor counter 16342
O=C(NNC(=O)c1c(O)c2ccccc2[nH]c1=O)c1ccccc1Br	none
COc1ccc(NC(=O)Cn2nnc(-c3ccccc3F)n2)cc1Cl	none
CCOc1ccc(/C=C/C(=O)Nc2ccc(OC)cc2[N+](=O)[O-])cc1	MazEF act 236.8
CC(=O)c1ccc(NC(=O)CSc2nc(C3CC3)nc3ccccc23)cc1	none
Cc1cccc(NC(=O)CCSc2ccccn2)c1	none
CC1(C)CC(=O)C2=C(C1)N(c1ccc(F)cc1)C(N)=C(C#N)C2c1cccs1 (centres undefined)	none
COCn1c(-c2ccc(OC)c(OC)c2)nc2ccccc21	none
Cc1ccnc(NC(=O)c2cc(-c3ccc(Cl)s3)nc3ccccc23)c1	Autofluor counter inconclusive
Cn1c(-c2cccc(Br)c2)cnc1NCc1cccnc1	Autofluor counter 23394
N/C(COc1cccc(C(F)(F)F)c1)=N\NC(=O)c1cccnc1Oc1ccccc1	none
CN1C(=O)C(C)(C)c2cc(S(=O)(=O)NCc3ccc(C(=O)NCc4ccco4)cc3)ccc21	MazEF act 139.7
CN1C(=CC=C2C=C(I)C(=O)C(I)=C2)C(C)(C)c2ccccc21	BoNT A protease 101, Anthrax LF prot 55
CCOC(=O)c1cnc(SCC(=O)c2ccc(C)cc2)nc1N	none
O=S(=O)(NC1CCCCCC1)c1cccc2cccnc12	Autofluor counter 16645
O=C(O)c1cc(S(=O)(=O)N2CCCCC2)ccc1Cl	BoNT-F LC inh inconclusive
Cc1cccc(N2CC(C(=O)Nc3ccc(S(=O)(=O)Nc4nccs4)cc3)CC2=O)c1C (centres undefined)	none
CCN(CC)S(=O)(=O)c1ccc(C(=O)NCc2n[nH]c(=S)n2Cc2ccccc2)cc1	Autofluor counter 21413
Cc1ccc(-n2c(Cc3ccccc3)n[nH]c2=S)cc1	Autofluor counter 22337
CN1CCN(c2ccc(S(=O)(=O)N3CCCCC3)cc2NC(=O)c2ccc(F)cc2F)CC1	none
O=C(NCCCCCCNC(=O)OCCO)OCCO	none
CS(=O)(=O)Nc1ccc(Cc2ccc(NS(C)(=O)=O)cc2)cc1	Autofluor counter 20871
CCN1CCN(C(=O)c2nn(-c3ccccc3)c(=O)c3ccccc23)CC1	Autofluor counter 18559
Nc1cccc(Oc2c(F)c(F)c(Oc3cccc(N)c3)c(F)c2F)c1	BoNT-F LC inh 38, Anthrax LF prot inconclusive
CCOC(=O)C1CCN(C(=O)c2ccc3c(c2)OCCO3)CC1	none
CCOC(=O)N1CCN(Cc2nc(-c3cccc(C)c3)no2)CC1	Autofluor counter 22782
O=C(CN1C(=O)c2cccnc2Oc2ccc(Cl)cc21)N1CCCC1	none
O=C(NC1CCCC1)c1cc(=O)[nH]c2ccccc12	none (no result: BoNT A protease, Autofluor counter, BoNT-F LC inh, Anthrax LF prot)
CCC(Oc1ccccc1)C(=O)Nc1ccc(S(=O)(=O)NCC2CCCO2)cc1 (centres undefined)	Autofluor counter 20336
O=C1CC(c2ccco2)CC(O)=C1C=Nc1ccc(Br)cc1 (centres undefined)	none
O=C(Cn1nnc(-c2cccc(C(F)(F)F)c2)n1)N1CCOCC1	Autofluor counter 22585
O=C(CSc1nc(C2CC2)nc2ccccc12)N1c2ccccc2Sc2ccccc21	Autofluor counter 22153
O=C(CSC(=S)N1CCCC1)Nc1ccc(Br)cc1Cl	Autofluor counter inconclusive, BoNT-F LC inh 35
O=C(CCn1nnc2ccccc2c1=O)NCC1CCC(C(=O)O)CC1 (centres undefined)	Autofluor counter 24413
COc1ccc2nc(NC(=S)N(C)C)sc2c1	Autofluor counter 23623
O=C1C(Cl)=C(N2CCOCC2)C(=O)N1c1ccc(Br)cc1	Anthrax LF prot 30
C/C(N)=C(/C#N)C(=O)CSc1nc2ccc(C)cc2[nH]1	Autofluor counter 16421

From PubChem
